# Data as given in PubChem BioAssay AID1220 (Sanford-Burnham Center for Chemical Genomics, 2008).
# Screen size: about 190,000 compounds; about 1,300 (0.68%) were called active. No stated cut-off is given here; in the data, active means inhibition above about 50%; inactive means the rest. This excerpt belongs to a sample that is enriched for actives.
# Biological target: Mannose-6-phosphate isomerase (Homo sapiens) (UniProt P34949)
# Assay: human PMI inhibitors, high substrate, primary screen, biochemical, fluorescence intensity, high mannose 6-phosphate (AID 1220)
# Conditions: recombinant PMI enzyme, coupled fluorescence intensity; at 20 µM; active compounds read high
# Sequence of Mannose-6-phosphate isomerase (Homo sapiens) (P34949 whole entry, looked up): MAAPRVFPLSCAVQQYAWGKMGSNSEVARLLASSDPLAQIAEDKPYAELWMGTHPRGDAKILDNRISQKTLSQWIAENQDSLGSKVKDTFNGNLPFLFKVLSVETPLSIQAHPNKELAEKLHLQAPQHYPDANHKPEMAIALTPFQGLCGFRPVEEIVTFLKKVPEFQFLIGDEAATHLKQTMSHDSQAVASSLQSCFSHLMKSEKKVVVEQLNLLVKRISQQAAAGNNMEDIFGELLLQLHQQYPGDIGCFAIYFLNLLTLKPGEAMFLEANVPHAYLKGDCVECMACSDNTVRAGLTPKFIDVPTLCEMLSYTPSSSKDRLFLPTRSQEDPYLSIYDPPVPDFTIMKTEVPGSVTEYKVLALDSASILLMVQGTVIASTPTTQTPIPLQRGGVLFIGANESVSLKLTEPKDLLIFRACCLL
row,Structure (SMILES),inhibition
1,Oc1c(CN2CCc3ccccc3C2)cc(Cl)c2cccnc12,48.3% (inactive)
2,CCOC(=O)c1c(C)oc2c1c(C(c1ccncc1)N1CCOCC1)c(O)c1ccccc12 (centres undefined),10.8% (inactive)
3,O=C(NC(c1ccccc1)c1ccccc1)C1(c2cccs2)CCOCC1,-1.3% (inactive)
4,CCc1ccccc1S(=O)(=O)Cc1ccc(C(=O)NCc2ccc3c(c2)OCO3)o1,-1.6% (inactive)
5,O=C(c1ccc2c3c(cccc13)CC2)C1CCCN(Cc2cccnc2)C1 (centres undefined),11.4% (inactive)
6,COc1cc([C@@H]2C[C@H]3CN(c4ccccc4)C(=O)[C@]34CCCN24)cc(OC)c1OC,3.7% (inactive)
7,O=[N+]([O-])c1cc(CN2CCCC2)c2cccnc2c1O,44.4% (inactive)
8,Cc1ccc(-c2nc(C3CCCN(S(=O)(=O)c4ccc(C)cc4)C3)no2)cc1 (centres undefined),5.6% (inactive)
9,NC(Cc1c[nH]c2ccccc12)C(=O)NCc1ccco1 (centres undefined),55.4% (active)
10,COc1ccc(CN2CCNC(=O)C2CC(=O)N2CCCCO2)c(OC)c1 (centres undefined),27.5% (inactive)
11,COn1c(C)c(C(C)=O)c2c3no[n+]([O-])c3ccc21,8.2% (inactive)
12,COc1ccc(CNc2oc(Cc3cccc4ccccc34)nc2C#N)cc1,9.4% (inactive)
13,COc1cc(N=c2ssnc2Cl)cc(OC)c1OC,47.1% (inactive)
14,O=Cc1ccc(-n2cc(C=O)c3ccccc32)cc1,-5.3% (inactive)
15,CCOc1cc(N2CCOCC2)c(OCC)cc1NC(=O)c1ccc(=O)n(Cc2ccccc2)n1,7.5% (inactive)
16,CCOC(=O)C1CCCN(c2cc(NCCCO)c([N+](=O)[O-])c3nonc23)C1 (centres undefined),55.2% (active)
17,COC(=O)c1ccc(C)c(N(CCO)CCO)c1,0.5% (inactive)
18,CCOC(=O)c1cc(CC)sc1NC(=O)CC1Sc2ccc(C(F)(F)F)cc2NC1=O (centres undefined),-5.2% (inactive)
19,COC(=O)CN(C)C(=O)CC1C(=O)NCCN1CC(C)(C)C (centres undefined),56.5% (active)
20,CC1Oc2ccccc2N(CC(=O)NCc2cccs2)C1=O (centres undefined),5.4% (inactive)
21,Oc1c(CN2CCCCC2)cc(COCc2ccccc2)c2cccnc12,23.4% (inactive)
22,O=C(O)C1CCCCC1C(=O)Nc1ccccc1Cl (centres undefined),-0.8% (inactive)

row,Structure (SMILES),inhibition
1,CC(=O)c1ccc(N2CCN(C(=O)c3ccc(Br)cc3)CC2)c(F)c1,55.1% (active)
2,CCOP(=O)(OCC)C(Nc1ccccn1)c1ccccc1 (centres undefined),-3.9% (inactive)
3,Nc1cc2c(cc1[N+](=O)[O-])OCO2,52.9% (active)
4,Cn1c(/N=C/c2cc(Cl)ccc2O)nc2ccccc21,49.3% (inactive)
5,O=S(=O)(NCc1ccccc1)c1cccc(S(=O)(=O)N2CCOCC2)c1,4.1% (inactive)
6,O=C(Nc1ccccc1OC(F)F)c1ccccc1,9.2% (inactive)
7,COc1ccc(CNC(=S)Nc2cccc(C)c2)cc1,7.5% (inactive)
8,COP(=O)(OC)c1nc(-c2ccccc2)oc1N1CCOCC1,-10.4% (inactive)
9,O=C(Nc1ccc(F)cc1)Nc1cc(OCC(F)(F)F)cc(OCC(F)(F)F)c1,8.1% (inactive)
10,CCn1cc(S(=O)(=O)CC(=O)Nc2ccc3c(c2)OCCO3)c2ccccc21,53.3% (active)
11,O=C(N/N=C\c1ccc(-c2ccccc2[N+](=O)[O-])o1)C1COc2ccccc2O1 (centres undefined),55.3% (active)
12,COC(=O)C(CCSC)NC(=O)CNS(=O)(=O)c1ccc(Br)cc1 (centres undefined),-7.6% (inactive)
13,NNC(=O)c1cc2c(s1)CCCCCC2,-2.3% (inactive)
14,CCc1ccc(O)c(N=Cc2ccccc2O)c1,23.3% (inactive)
15,COc1cc(C=Nc2cccc(C)c2)c(O)c([N+](=O)[O-])c1,34% (inactive)
16,COc1ccc(S(=O)(=O)NC(CC(=O)NCC2CCCO2)c2ccco2)cc1 (centres undefined),8% (inactive)
17,CCC(=O)N(C)/C=C1\Sc2ccccc2C1=O,5.7% (inactive)
18,COc1cc(/C=C2\CCc3ccccc3C2=O)cc(OC)c1OC,23.9% (inactive)
19,Cc1ccc(S(=O)(=O)N2CCN(CC(=O)NC3CCCc4ccccc43)CC2)cc1C (centres undefined),13.8% (inactive)
20,CNc1nc(-c2ccccc2)cc(C)c1S(C)(=O)=O,56% (active)
21,COC(=O)c1cccc(NC(=S)N2CCOCC2)c1,52.1% (active)
22,CCOC(=O)C1=C(CC)OC(N)=C(C#N)C1c1cccs1 (centres undefined),4.7% (inactive)

row,Structure (SMILES),inhibition
1,Cc1ccc(OCC(O)CN2CCN(CC(O)COC(C)C)CC2)c(C(C)(C)C)c1 (centres undefined),-2.3% (inactive)
2,CCCCCCNS(=O)(=O)c1ccc(OC)c(OC)c1,5.6% (inactive)
3,COc1ccc(N/C(C)=C/C(=O)c2ccccc2)cc1,14.3% (inactive)
4,CCN(CC)S(=O)(=O)c1cccc(C(=O)Nc2ccc(C#N)cc2)c1,16.5% (inactive)
5,CC(C)(C)c1nn(-c2ccccc2)c2[nH]c(=O)c(CNc3ccc4c(c3)OCCO4)cc12,5.7% (inactive)
6,COc1ccc(O)c(C(c2c(C)[nH][nH]c2=O)c2c(C)[nH][nH]c2=O)c1,56.6% (active)
7,Nc1ccc(Cc2ccc(N)c(O)c2)cc1O,46.8% (inactive)
8,Cc1occc1C(=O)NNC(=S)NCc1ccc(Cl)cc1,-4.2% (inactive)
9,O=C1ON=C(c2ccccc2)/C1=C/c1ccc(-c2ccccc2[N+](=O)[O-])o1,-11% (inactive)
10,CC1(C)Oc2ccc(C(=O)N3CCOCC3)cc2N(CC(=O)Nc2ccccc2)C1=O,6.6% (inactive)
11,O=[N+]([O-])c1ccc(N2CCCCC2)cc1N1CCOCC1,4.6% (inactive)
12,COc1cccc(OCC(=O)NNC(=S)Nc2ccc(Cl)cc2Cl)c1,3.7% (inactive)
13,O=C(O)C1CCC(Cn2c(SCc3cc(=O)n4cc(Br)ccc4n3)nc3ccsc3c2=O)CC1 (centres undefined),5.7% (inactive)
14,CC1CCN(C(c2ccccc2)c2nnnn2C(C)(C)C)CC1 (centres undefined),-19.6% (inactive)
15,CCOC(=O)C1=C(CSc2nc(CC)c(C)cc2C#N)OC(N)=C(C#N)C1c1ccccc1 (centres undefined),11.9% (inactive)
16,CC(C)(C)c1ccc(OCC(=O)N/N=C/c2ccsc2)cc1,54.9% (active)
17,CN1C(=S)SC(N(O)C(=O)Nc2cccc3ccccc23)C1(C)C (centres undefined),62.9% (active)
18,Cc1nc2c(n1C1CCCCC1)C(=O)c1ccccc1C2=O,35.4% (inactive)
19,CCn1cc(C(=O)NC(=S)Nc2cccc(O)c2)cn1,0.6% (inactive)
20,CCN(C(=O)COc1cccnc1[N+](=O)[O-])C1CCS(=O)(=O)C1 (centres undefined),43.2% (inactive)
